The campaign covered roughly 1,100 compounds. About 860 (78%) were called active. Not shown: some 19% with an inconclusive outcome. Calls follow the shape of the dose curve; as a rule, active = well fitted activation curve with a large enough effect; inconclusive = small, poorly fitted or top-dose-only effect; inactive = flat fitted curve, though single readings scatter. So high a share suggests a set chosen from earlier hits. This is one part of the list.
Potency is read from the fitted curve at half-maximal effect.

A short description of this assay: qHTS of Nrf2 Activators: Hit Validation in Primary Assay. Also: nearly all actives have a fitted effect of over 70% in size. Conditions: Nrf2/ARE reporter cell assay, activation. An excerpt:
Many diseases have some form of oxidative stress injury and ties to inflammation, causing a host of problems for the patient. The antioxidant response element (ARE) plays an important role in alleviating the harmful effects of oxidative stress. The antioxidant response element (ARE) is a transcriptional regulatory element involved in the activation of genes coding for a number of antioxidant proteins and detoxifying enzymes. These enzymes work in concert to protect tissues from oxidative insults and chemical toxicities in human hepatocytes and immune cells. The protective effects of ARE activation are primarily triggered through Nrf2 (NF-E2-related factor) binding to and activating AREs. It is known that Nrf2 controls the production of over 250 antioxidant and detoxification proteins (Hu et al., 2006), thereby protecting tissues by increasing cellular antioxidant content and suppressing inflammatory signaling pathways. The transcription factor Nrf2 is a central link between oxidative chemicals, such as phenolic antioxidants and electrophilic compounds, and the activation of ARE. Nrf2 levels are constitutively low as a consequence of its interaction with Keap1, which targets its degradation (Zipper and Mulcahy, 2002). Electrophiles react with key cysteine residues in Keap1, releasing Nrf2 and allowing its translocation to the nucleus. Once within the nucleus, Nrf2 complexes with coactivators such as p300, and binds to the AREs to induce gene transcription of cytoprotective enzymes, resulting in the prevention of toxicity. Activation of Nrf2 protects tissues by increasing cellular antioxidant content and suppressing inflammatory signaling pathways. Identifying novel and potent Nrf2 activators by using the AREc32 cell line to detect ARE activation by small molecules will lead to the identification and development of probes to study protective pathways in multiple tissues. These specific probes are essential to study the ARE pathway, and eventually to determine whether this pathway does activate genes that could protect against a host of diseases, including cardiovascular diseases, obesity, diabetes, Alzheimer's, and Parkinson's disease.
This project's aim is to identify novel and potent Nrf2 activators by using the AREc32 cell line to detect ARE activation by small molecules, which will lead to the identification and development of probes to study the ARE pathway.
NIH Chemical Genomics Center [NCGC]
NIH Molecular Libraries Probe Centers Network [MLPCN]
Assay Submitter (PI): Curtis Klaassen, University of Kansas Medical Center
Quantification of ARE activation after compound treatment was measured by the Steady-Glo Luciferase (R) assay system (Promega) in AREc32_fluc stable cells. The Steady-Glo reagent acts by cell lysis and generation of a luminescent signal proportional to ARE activation, through the luciferase reporter in the AREc32 stable cell line. AREc32_fluc cells were harvested from T225 flask and resuspended in phenol red free OPTI-MEM medium with 5% FBS. Then 5 microL of 200,000 cells/mL resuspended cells were dispensed into each well of white, solid bottom, 1536-well tissue culture-treated plates using a Multidrop Combi dispenser. After overnight culture at 37 degrees C with 5% CO2, a total of 23 nL of compounds at 5 selected concentrations from the MLSMR/Sytravon or positive control (40 uM stock of CDDO-IM and 2 mM of tBHQ) in DMSO was transferred to each well of the assay plate using a pintool (Kalypsys, San Diego, CA), and the plates were further incubated at 37 degrees C with 5% CO2 for 24 hours. After that, 2 microL of Steady Glo luminescent substrate mix (Promega) was added to each well. The plate was incubated at room temperature for 30 minutes. The plates were measured on a ViewLux plate reader (PerkinElmer) with clear filter.
(Quantitative high-throughput screening tests each substance at several concentrations.)
Consider `Cc1cccc(C(=O)Nc2nnc(SCC(=O)NCc3ccco3)s2)c1`, for which the Potency was 8.2 µM (active). Regarding `O=c1[nH]c(=S)[nH]c(O)c1N=Nc1ccc(S(=O)(=O)N2CCc3ccccc32)cc1`, the Potency was 16.4 µM (active). Take `Clc1cccc(/C=N\Nc2nccs2)c1`: the Potency was 2.91 µM (active).

Regarding `O=C(Nc1ccc(Cl)c(Cl)c1)c1ccco1`, the Potency is 4.61 µM (active).

On to `Cn1c(=O)oc2cc(NC(=O)CCl)ccc21`, for which the Potency is 4.61 µM (active). For `Cc1cc(SCC(=O)N/N=C/c2ccco2)nc2ccccc12`, the Potency is 11.6 µM (active). Turning to `O=C(O)c1ccc([N+](=O)[O-])c([N+](=O)[O-])c1`, the Potency is 5.17 µM (active). Turning to `O=C1c2ccccc2-c2cc3ccccc3cc21`, the Potency is 4.61 µM (active). The figure for `Fc1cccc(F)c1-c1nc(-c2ccc(Cl)cc2)no1` is 3.66 µM (active); for `O=C(/C=C/c1ccccc1)c1c(O)n(CCc2ccccc2)c(=O)[nH]c1=O` it is 3.66 µM (active).

As for `COc1ccc(Sc2cnn(-c3ccccc3)c(=O)c2Cl)cc1`, the Potency is 4.61 µM (active).

As for `CCCCn1c(O)c(C(=O)/C=C/c2ccc3c(c2)OCO3)c(=O)[nH]c1=O`, the Potency is 9.2 µM (active). With `Clc1ccccc1Nc1ncnc(-n2cccc2)n1`, the Potency was 2.59 µM (active). Consider `CCn1c(=O)oc2cc(NC(=O)CCl)ccc21`, for which the Potency was 4.61 µM (active). As to `Cn1c(O)c(N=Nc2ccc(S(=O)(=O)N3CCOCC3)cc2)c(=O)n(C)c1=O`, the Potency was 18.4 µM (active).
